Peg3 prom inh-1: Peg3 promoter-driven luciferase inhibitors, primary screen, cell-based, HeLa, luciferase luminescence. HeLa PEG-Prom luciferase reporter, overnight. inhibition, % at 20 µM. 1.7% of 360,000 active;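 active = inhibition of at least 50% at 20 µM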
HIF-2a inh: HIF-2a reporter inhibitors, primary screen, luminescence, 786-0 RCC cells; inhibition, % at 18.8 µM; 0.72% of 360,000 active; AID 624352, 2012; 786-0 RCC cells HIF-2a reporter, luciferase luminescence, overnight;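 active = inhibition of the luminescence signal of 40% or more relative to plate controls, in a single-dose primary screen at 18.75 µM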
CF NFkB block: inhibitors of PAF-induced NF-kB signaling, primary screen, cell-based, GFP fluorescence, uHTS. KKLEB NF-kB-GFP reporter, GFP fluorescence overnight. inhibition, % at 5 µM. 0.86% of 360,000 active;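 active = at least 50% inhibition at 5 µM, scaled per plate between neutral and stimulator controls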;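 note: PAF is a Pseudomonas aeruginosa culture filtrate used as stimulus; plate controls were PAF-stimulated DMSO wells for no effect and unstimulated DMSO wells for full effect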
CHOP inh: inhibitors of CHOP promoter induction, primary screen, cell-based, unfolded protein response, luciferase reporter; CHO-K1 CHOP-promoter luciferase, tunicamycin-induced, 15-18 h; inhibition, % at 10 µM; 3.8% of 220,000 active; AID 2732, 2010;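 active = compounds that reduced the stress-induced luciferase reporter signal by more than about 70% of percent inhibition, limit read from the data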;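 note: 0% = tunicamycin plus vehicle and 100% = wells without tunicamycin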
MITF TRPM1 inh: inhibitors of MITF-dependent TRPM1 promoter reporter, primary screen, cell-based, SK-MEL-5, single point, luciferase; inhibition, % at 12.5 µM; SK-MEL-5 TRPM1 promoter luciferase, 24 h; AID 488899, 2010; 0.83% of 330,000 active;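 active = mean inhibition across replicates of 60% or more, whatever share of single replicates reaches that level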
KKLEB cytotox: cytotoxicity in KKLEB CF airway cells, primary screen, cytotoxicity control for CF NF-kB inhibitor project, cell-based, uHTS, fluorescence assay plates. KKLEB CF airway cells viability, ATPlite luminescence, overnight; active compounds read low; cells stimulated with P. aeruginosa culture filtrate. activity change (cytotoxicity), % at 5 µM. 0.36% of 360,000 active;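 active = corrected activity change at or below -50% at 5 µM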
Peg3 prom inh-2: Peg3 promoter reporter inhibitors, retest, confirmation, cell-based, HeLa, luciferase reporter, single concentration | HeLa PEG-Prom luciferase reporter, luminescence, overnight | inhibition, % at 20 µM | shares compounds with Peg3 prom inh-1 | AID 602417, 2012 | 84% of 1,300 active;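 active = at 20 µM dose, 40% or more inhibition averaged across four replicates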
An asterisk follows results filed as active; · = no result shown. A selection: hits, their analogues and other compounds. The true share with any hit is near 4.3%.

SMILES	Peg3 prom inh-1	HIF-2a inh	CF NFkB block	CHOP inh	MITF TRPM1 inh	KKLEB cytotox	Peg3 prom inh-2
COc1ccccc1/C=C/CN1CCCC(CCC(=O)NCc2ccccc2F)C1 (stereo not given)	13.2	11.1	16.4	21.1	8.6	-1.5	·
COc1ccc(CCNC(=O)c2cc3c(=O)n4ccccc4nc3n(C3CCCCC3)c2=N)cc1OC	33.8	6.6	12.6	·	6.2	-1.3	·
C=CCc1cccc(/C=N/NC(=O)C[n+]2ccccc2)c1O	25.7	12.5	17.1	·	17.0	-2.6	·
CCOc1ccc(C(=O)O/N=C(\N)c2ccccn2)cc1	113.9*	68.2*	12.6	·	66.6*	-28.1	94.5*
COc1ccc(CC(N)c2csc(NC(=O)Nc3cc(OC)ccc3OC)n2)cc1 (stereo not given)	93.7*	0.8	-12.9	·	·	4.7	95.5*
Cc1cccc(C)c1OCc1cc(C(=O)N2CCN(c3ccccc3)CC2C)no1 (stereo not given)	10.2	-27.5	-72.9	·	-11.1	-16.3	·
CC1CC(C)C(=O)C(C(CC2CC(=O)NC(=O)C2)OC(=O)CC(=O)c2ccccc2)C1 (stereo not given)	81.1*	27.4	65.7*	·	55.2	-14.2	82.8*
CCOc1ccccc1N(CC)C(=O)c1cc2c(s1)-c1ccccc1S(=O)(=O)C2	18.8	4.2	8.8	·	·	3.7	·
O=C(NCC1CCCO1)c1cccc(NS(=O)(=O)c2ccc(Br)cc2)c1 (stereo not given)	12.4	15.2	-9.1	·	2.8	3.6	·
CCN(C(=O)c1ccc(Cl)c(S(=O)(=O)Nc2c(C)n(C)n(-c3ccccc3)c2=O)c1)c1ccccc1	8.5	6.1	-5.0	·	23.5	6.8	·
COc1ccc(CC(N)c2csc(NC(=O)Nc3ccccc3C(C)(C)C)n2)cc1 (stereo not given)	87.0*	-5.0	0.1	·	·	-4.5	76.5*
COc1ccc(C[C@H]2CN3C(=NC[C@@H]3Cc3ccc(O)cc3)N2C[C@H](C)NC(=O)c2ccc(C)c(Br)c2)cc1	101.1*	-20.2	8.4	20.1	-3.3	-16.0	96.5*
CCCn1c(=O)c(C(=O)N/N=C/c2ccccc2F)c(O)c2ccccc21	-32.9	-53.1	8.2	67.9	-14.8	-8.2	·
CCOC(=O)C1CCN(C(=O)c2cc(S(=O)(=O)N3CCc4ccccc43)ccc2OC)CC1	24.5	7.9	17.9	·	1.5	-1.5	·
Cc1nc(N2CCN(c3ccccn3)CC2)c2c(C)c(C(=O)Nc3ccccc3F)sc2n1	72.7*	-11.8	47.4	32.9	-10.2	-35.1	65.5*
Cc1ccc(C(=O)CC(=O)c2ccccc2)cc1	-326.1	-285.0	-22.2	·	-51.4	1.6	·
Nc1c(C(=O)N/N=C/c2ccccc2Cl)oc2nc(-c3ccccc3)cc(-c3ccco3)c12	25.7	-0.3	-43.6	34.2	1.0	19.0	·
O=C1[C@H](Cc2ccccc2)NCCCC[C@@H](c2ccc(Cl)cc2)N1Cc1ccc(Cl)cc1	76.3*	8.8	14.8	·	-6.3	7.4	21.6
O=[N+]([O-])c1cc(-c2csc(NCCc3nc4cc(C(F)(F)F)ccc4n3CCCO)n2)ccc1Cl	54.0*	-3.8	-17.8	·	-23.6	-9.7	20.4
O=C1/C(=C/c2ccccc2Cl)SC(=S)N1CCCC(=O)N(CCO)c1ccccc1	66.7*	70.8*	13.2	·	8.6	2.1	90.9*
Cc1ccc(S(=O)(=O)N2CCC(C(=O)OC(C)C(=O)NCc3ccccc3)CC2)cc1C (stereo not given)	1.2	11.7	3.2	·	2.4	-7.2	·
Cn1cccc1C(=O)OCC(=O)N1CCN(c2ccccc2)CC1	-26.6	-28.9	1.1	·	-9.1	7.1	·
Cc1cc(C)c2[nH]c(O)c(N=NC(=S)NCC3CCCO3)c2c1 (stereo not given)	16.7	10.3	7.3	-34.9	18.5	-3.4	·
CC(C(=O)NC1CCCC1)N(C(=O)Cn1nnc(-c2ccc(F)cc2)n1)c1ccccc1F (stereo not given)	57.1*	4.4	4.0	·	-2.3	-11.2	49.9*
CC(/C=N\Nc1nnc2c(n1)[nH]c1c(C)cccc12)=C\c1ccco1	64.8*	-98.0	19.0	64.2	20.7	-36.0	14.3
SMILES	Peg3 prom inh-1	HIF-2a inh	CF NFkB block	CHOP inh	MITF TRPM1 inh	KKLEB cytotox	Peg3 prom inh-2
CCCCCCSc1cc(-c2nc3ccc(C)cn3c2NCCCC)ccc1OC	79.5*	-36.2	37.6	·	0.4	-10.0	93.2*
C[C@@H](NCCCn1cnc2c(OCc3ccccc3)ncnc21)c1cccc2ccccc12	91.9*	-22.7	17.1	·	68.8*	-18.9	86.2*
Cc1ccc2nc(NC(=O)Cc3cccs3)sc2c1	-305.4	-246.5	4.9	-8.0	-45.3	1.8	·
COc1cc(C(=O)Nc2ccc3oc(-c4cccnc4)nc3c2)cc(OC)c1OC	52.3*	7.6	6.0	1.0	-4.9	-10.6	43.2*
C[C@H]1CN([C@@H](C)CO)C(=O)CCCn2cc(nn2)CO[C@@H]1CN(C)C(=O)Oc1ccccc1	-3.6	-1.4	-0.2	·	·	-3.0	·
CC(C)CNC(=O)c1cccc(NC(=O)c2ccc3c(c2)C(=O)N(C)C3=O)c1	4.7	16.0	11.8	·	7.3	2.2	·
Cc1cc(N)n2nc(-c3ccccc3)cc2n1	-140.3	-117.7	-6.7	-6.1	-14.4	-11.0	·
Cc1cc(NC(=O)CSc2nc3c([nH]c4ccccc43)c(=O)n2-c2cccc(C(F)(F)F)c2)no1	23.9	21.4	31.3	29.1	29.9	-21.3	·
CCCCNC(=O)C(NC(=O)c1cccnc1)C(=O)c1ccccc1 (stereo not given)	2.0	13.4	-16.0	·	·	-25.1	·
Nc1nc(Nc2ccccc2)n[nH]1	5.6	7.9	-45.7	12.8	-2.4	4.4	·
CC(C)c1ccc(NC(=O)Nc2nc(C(C)N)cs2)cc1 (stereo not given)	85.6*	3.7	0.5	·	·	-0.1	90.2*
COc1ccc(-c2cc(C(=O)N(C)Cc3ccccc3F)c3ccccc3n2)cc1OC	60.5*	3.0	19.4	·	4.9	-20.4	59.5*
Cc1nn(-c2ccccc2)c(Cl)c1/C=N/NC(N)=O	-22.5	-88.0	-8.2	-2.8	4.3	-12.9	·
COc1ccc(S(=O)(=O)Nc2ccc(Cc3ccncc3)cc2)cc1OC	3.5	5.9	2.2	·	5.7	1.2	·
Cc1nn(CC(=O)NCc2ccc(OC(C)C)cc2)c(=O)c2cc(-c3ccccc3)nn12	51.0*	10.2	8.4	·	5.3	-3.3	15.4
CC(=O)N1CCN(c2cc(-c3ccccc3)nc3cc(-c4cccc(Cl)c4)nn23)CC1	54.8*	-26.7	6.2	·	·	-1.4	57.7*
Cc1cccc(NC(=O)CN2C(=O)S/C(=C\c3cc(C)n(C)c3C)C2=O)c1	-14.6	-6.8	-5.6	62.0	-23.8	4.3	·
